Reference: PubChem BioAssay AID720706 (Broad Institute, 2013)
Values joined by “and” are separate entries in the source; they are usually repeats but may differ in a detail not shown here. Identical values can stand only once. Among all 350,000 compounds or so, about 5,500 (1.6%) were called active.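 How the source made its calls: active means significant combined selectivity score with lowered wild-type GFP, culture density cut under 30%, mutant RFP and density less affected; inactive means any of these conditions unmet.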 Many of the other results were omitted from the sample, so actives are more common in it than they were. Some compounds were tested as several samples or in several runs, with calls that do not always agree.

experiment: reduced GFP signal of wild-type E. coli, primary screen, bacterial rRNA inhibitor project, GFP/RFP fluorescence, OD600, single point (AID 720706); conditions: E. coli WT GFP vs humanized-ribosome RFP mutants, 24 h; GFP signal change (wild-type ribosome): stronger effect = lower value, DMSO median 0, no signal -100; OD600 change: measured here: OD600 growth, DMSO median 0, no signal -100; RFP signal change: measured here: RFP humanized mutant strains, DMSO median 0, no signal -100, concentration not given here

| SMILES | GFP signal change (wild-type ribosome) | OD600 change | RFP signal change |
| --- | --- | --- | --- |
| COc1ccc(NC(=O)c2cc3nc(-c4ccccc4)cc(C)n3n2)cc1OC | -22% (inactive) | -22.4% | -6.99% |
| Cc1ccc(CNC(=O)c2cc(-c3ccccc3C)n(CC3CC(c4cccc([N+](=O)[O-])c4)=NO3)n2)cc1 (stereo not drawn) | 6.99% (inactive) | 10.7% | -2.49% |
| CC(C)NC(=O)Nc1ccc2c(c1)C(=O)N([C@@H](C)CO)C[C@@H](C)[C@H](CN(C)C)OCCCC[C@H](C)O2 | 4.43% (inactive) | 12.9% | -2.38% |
| CNC[C@@H]1Oc2ccc(NS(=O)(=O)c3c(C)noc3C)cc2CC(=O)N([C@@H](C)CO)C[C@@H]1C | 1.9% (inactive) | 3.17% | 1.62% |
| COc1cc(C(=O)NCC(=O)N2CC=C(c3ccccc3)CC2)cc(OC)c1OC | -28.4% (active) | -22% | 0.011% |
| COc1ccc(S(=O)(=O)Nc2ccc3c(c2)CC(=O)N([C@H](C)CO)C[C@H](C)[C@@H](CN(C)C(=O)NC(C)C)O3)cc1 | 1.06% (inactive) | 6.54% | -0.682% |
| O=C(c1cccs1)N1CCC(c2nc3ccccc3s2)CC1 | -27.6% (inactive) | -25.9% | 9.84% |
| Cc1cc(C(=O)O)ccc1[N+](=O)[O-] | -5.96% (inactive) | -5.09% | -0.268% |
| COc1ccc(-c2cc(=O)oc3cc(OC(C)C(=O)Nc4ccc(CN5CCOCC5)cc4)ccc23)cc1 (stereo not drawn) | -20% (active) | -14.2% | 3.54% |
| Cc1ccc(S(=O)(=O)N[C@H]2CC[C@@H](CC(=O)NCCCN(C)C)O[C@H]2CO)cc1 | 4.5% (inactive) | 5.89% | -1.14% |
| O=C(CSc1nc2ccccc2[nH]1)N/N=C/C=C\c1ccccc1[N+](=O)[O-] | -28.1% (active) | 3.26% | 1.21% |
| C[C@H](CO)N1C[C@H](C)[C@H](CN(C)S(C)(=O)=O)Oc2ncc(C3=CCCC3)cc2C1=O | 4.58% (inactive) | 6.67% | -1.55% |
| COc1cc(C(=O)NCc2cc3cc(Cl)ccc3n2C)cc(OC)c1OC | 4.54% (inactive) | 12% | 5.4% |
| C[C@H](CO)N1C[C@H](C)[C@H](CN(C)Cc2ccc(C(=O)Nc3ccccc3N)cc2)Oc2ccc(NS(C)(=O)=O)cc2C1=O | 5.88% (inactive) | 6.32% | 0.92% |
| O=C(Nc1cccc(F)c1)N1CC(=O)N2[C@H](CO)[C@H](c3ccc(C#CC4CC4)cc3)[C@@H]2C1 | 4.76% (inactive) | 3% | 11.4% |
| C[C@@H]1CN([C@@H](C)CO)C(=O)c2cccc(NC(=O)c3cnccn3)c2O[C@H]1CN(C)S(=O)(=O)c1cccs1 | 4.71% (inactive) | 6.99% | -1.1% |
| COc1cc(NC(=S)NCc2ccco2)c(OC)cc1Cl | 4.76% (inactive) | 2.73% | 1.65% |
| C[C@H](CO)N1C[C@H](C)[C@@H](CN(C)C(=O)Nc2cccc(F)c2)OCc2ccccc2-c2ccccc2C1=O | -0.679% (inactive) | -1.43% | 0.291% |
| O=S(=O)(NCCc1csc(-c2ccccc2)n1)c1cccnc1 | -11.8% (inactive) | -3.96% | 1.22% |
| COc1ccc(NC(=O)N(C)C[C@@H]2OCCCC[C@@H](C)Oc3ccc(NS(C)(=O)=O)cc3C(=O)N([C@@H](C)CO)C[C@H]2C)cc1 | -0.988% (inactive) | -5.29% | 0.0065% |
| O=C(CCNC(=O)c1ccc(Br)cc1)Nc1cccc(S(=O)(=O)N2CCCCC2)c1 | -12.3% (inactive) | -43.3% | 1.03% |

| SMILES | GFP signal change (wild-type ribosome) | OD600 change | RFP signal change |
| --- | --- | --- | --- |
| COc1ccc(Cl)cc1NC(=O)NCC1CCN(Cc2ccccc2F)CC1 | -5.44% (inactive) | -28.5% | 37.7% |
| Cn1c(CNC(=O)c2ccco2)nnc1SCC(=O)N1CCN(c2ccccc2)CC1 | 4.73% (inactive) | 14.2% | -0.921% |
| COc1cccc(C(=O)c2cc3ccc(O)cc3oc2=O)c1 | -30.5% (active) | -15% | 1.31% |
| Cc1n[nH]c(C)c1S(=O)(=O)N1CCCC(C(=O)Nc2ccc(Br)cc2)C1 (stereo not drawn) | -18.5% (active) | -8.94% | 2.17% |
| O=C(CSc1nn(-c2ccc(F)cc2)c(=S)s1)NC1CCS(=O)(=O)C1 (stereo not drawn) | 9.16% (inactive) | 9.88% | 20.6% |
| O=C(N/N=C/c1ccccn1)c1cccc(NC(=O)c2ccc(Cl)cc2)c1 | -12.4% (inactive) | -9.16% | -2.65% |
| CCCS(=O)(=O)N1CCC(CCOc2ccccc2)(C(=O)OCC)CC1 | -17.9% (inactive) | -32.1% | -4.54% |
| CCOC(=O)C1C(=O)NCC1c1ccccc1 (stereo not drawn) | 8.68% (inactive) | -9.73% | 1% |
| C[C@@H]1CCCCO[C@H](CN(C)S(=O)(=O)c2ccc(Cl)cc2)[C@H](C)CN([C@@H](C)CO)C(=O)c2cc(NS(=O)(=O)c3cn(C)cn3)ccc2O1 | -4.15% (inactive) | -10.5% | 3.24% |
| CCCN1C[C@@H](C)[C@@H](OC)CN(C)C(=O)c2cc(NC(=O)NC3CCCCC3)ccc2OC[C@H]1C | 2.68% (inactive) | 4.16% | -1.33% |
| CC(C)=N/N=C1/NC(=O)C(Cc2ccccc2)S1 (stereo not drawn) | 5.19% (inactive) | 0.06% | 4.42% |
| Cc1ccc(-c2cnc3c(c2)C(=O)N([C@H](C)CO)C[C@H](C)[C@@H](CN(C)S(C)(=O)=O)O3)cc1 | 2.09% (inactive) | 1.04% | 1.43% |
| Clc1ccc(C[n+]2cc(-c3ccc(Cl)cc3)n3c2CCC3)cc1 | -41.8% (inactive) | -50.2% | -12.3% |
| CO[C@@H]1CN(C)C(=O)c2cc(NC(=O)Nc3ccc4c(c3)OCO4)ccc2OC[C@@H](C)NC[C@@H]1C | 4.25% (inactive) | 10.8% | -0.511% |
| O=C(COC(=O)c1ccc(O)cc1O)c1ccc2c(c1)OCCO2 | -13.2% (inactive) | -20.4% | 0.835% |
| O=C(NCCc1c[nH]c2ccccc12)c1cccc(Br)c1 | -23% (active) | -17% | 3.38% |
| C[C@H]1CN([C@@H](C)CO)C(=O)CCCn2nncc2CO[C@@H]1CN(C)C(=O)Nc1ccc(N2CCN(C)CC2)cc1 | 22.4% (inactive) and -1.77% (inactive) | 13.6% and 7.97% | 3.72% and -0.742% |
| COc1ccccc1CC(=O)NCCc1c[nH]c2ccccc12 | -17.2% (active) | -2.84% | 2.84% |
| CCNC(=O)[C@H]1[C@H](CO)[C@H]2Cn3c(ccc(C4=CCCC4)c3=O)[C@@H]1N2S(=O)(=O)c1cn(C)cn1 | 2.88% (inactive) | 2.51% | -2.3% |
| CCC(=O)N1CC(=O)N2[C@H](CO)[C@@H](c3ccc(-c4ccc(C(=O)N(C)C)cc4)cc3)[C@@H]2C1 | -0.311% (inactive) | -1.8% | 0.455% |
| COc1ccc(OC)c(NC(=O)CSc2nc(-c3ccccc3)cc(=O)[nH]2)c1 | -0.85% (inactive) | -0.395% | -1.33% |

| SMILES | GFP signal change (wild-type ribosome) | OD600 change | RFP signal change |
| --- | --- | --- | --- |
| Cc1c(CCC(=O)O)c(=O)oc2cc3occ(-c4ccccc4)c3cc12 | -41.8% (active) | -27.4% | -8.24% |
| CN(C)C(=O)c1cccc(-c2ccc(C3[C@H]4CNC[C@@H]3N4C(=O)Nc3ccccc3F)cc2)c1 (stereo partly drawn) | 0.866% (inactive) and 2.44% (inactive) | -5.13% and 4.05% | -2.14% and 0.208% |
| COc1ccc(NC(=O)Nc2ccc3c(c2)C(=O)N([C@H](C)CO)C[C@H](C)[C@@H](CN(C)Cc2ccc(C(=O)O)cc2)OCCCC[C@H](C)O3)cc1 | -0.806% (inactive) | -1.43% | -1.16% |
| C[C@H]1CN([C@@H](C)CO)C(=O)c2cc(NC(=O)Nc3ccc4c(c3)OCO4)ccc2O[C@H]1CN(C)S(=O)(=O)c1ccc(F)cc1 | -3.35% (inactive) | -0.035% | 3.46% |
| CCC(O)C1CCN(Cc2cn(-c3ccc(OC)cc3)nc2-c2cccc(F)c2)CC1 (stereo not drawn) | -12.5% (inactive) | -11% | 3.52% |
| CCOC(=O)C(=Cc1ccccc1OC)C(=O)OCC | -1.94% (inactive) | -6.41% | -3.6% |
| Cc1ccc(C)c(NC(=O)c2cc(-c3cc(C)cc(C)c3O)n[nH]2)c1 | -26.5% (active) | -6.64% | -4.96% |
| Cc1c(C(=O)NCC2CCCO2)sc2nc(-c3ccccc3)cn12 (stereo not drawn) | -4.79% (inactive) | -21.2% | -7.98% |
| COC(=O)c1c(C)oc(C)c1S(=O)(=O)Nc1ccc(C(C)C)cc1 | -28.4% (active) | -12.4% | -2.19% |
| COc1ccc2c3c([nH]c2c1)[C@@H](CO)N(C(=O)C1CC1)CC31CCN(Cc2nccs2)CC1 | -6.7% (inactive) | -0.445% | -3.97% |
| N#C[C@H]1[C@H](c2ccccc2-c2ccc(F)cc2)[C@H](CO)N1C(=O)Cc1ccncc1 | -3.78% (inactive) | 7.17% | -0.986% |
| C[C@@H]1CN([C@@H](C)CO)C(=O)CCCn2nncc2CO[C@H]1CN(C)C(=O)Nc1ccc(C(F)(F)F)cc1 | -16.6% (active) and -54% (inactive) | -10.2% and -56.3% | 5.18% and -10.9% |
| CC(C)(C)NC(=O)NC(=O)CN1CCC(Cc2ccccc2)CC1 | -31.9% (active) | -22.7% | -1.62% |
| CC(=O)Nc1ccc(C=CC(=O)c2ccc([N+](=O)[O-])cc2)cc1 | 5.97% (inactive) | 7.9% | -0.138% |
| COC(=O)C[C@@H]1CC[C@H]2[C@@H](COC[C@H](O)CN2C(=O)Nc2ccccc2OC)O1 | -0.973% (inactive) | 5.6% | 2.71% |
| Cc1noc(C)c1S(=O)(=O)Nc1ccc2c(c1)CC(=O)N([C@H](C)CO)C[C@@H](C)[C@@H](CN(C)Cc1ccncc1)O2 | -1.08% (inactive) | 6.97% | 0.021% |
| Cc1ccc(-c2csc(NC(=O)C3=COCCO3)n2)cc1C | -32% (inactive) | -55.4% | 17.9% |
| c1ccc(COc2nsnc2N2CCOCC2)cc1 | 0.165% (inactive) | -14.3% | -6.39% |
| O=S(=O)(N[C@@H]1CC[C@H](CCn2cc(C3(O)CCCC3)nn2)O[C@@H]1CO)c1ccc(Cl)cc1 | 1% (inactive) | -3.78% | -2.53% |
